{"source": "the supplement of paper PMC10849652", "note": "About 7,900 targets were measured; listed, in parts, are those with a hit and a random draw of the rest. About 0.6% of all pairs of compound and target were hits. A number with no mark means an inactive call."}
{"compound": "CC1=C2C(=CC=C1)N=C(N(C2=O)C3=CC=CC=C3C)CN4C=NC5=C(N=CN=C54)N", "assay": "log2 fold change, soluble protein after heating vs DMSO (PISA); higher = thermal stabilisation; K562 cells, 10 uM, 30 min; active = over 0.2 and 3.5 SD of the protein, either way, in both replicates (recomputed)", "summary_of_the_method": "(§1)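 Values are thermal stability changes relative to control samples and are taken from duplicates. They are stated as log2 fold changes. Before quantification by TMTpro 16plex LC-MS/MS with equalised channel sums, K562 cells at 2×10^6 cells/mL were treated with 10 μM compound for 30 min, heated in aliquots for 3 min across 48°C-58°C, pooled, extracted in PBS with 0.5% NP-40 at 4°C, and centrifuged at 21,000xg for 90 min to give the soluble supernatant.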"}
{"target": "AZI2 (UniProt Q9H6S1)", "log2 fold change": -0.047}
{"target": "ASB6 (UniProt Q9NWX5)", "log2 fold change": 0.178}
{"target": "ALDH2 isoform 2 (UniProt P05091)", "sequence (P05091 whole entry, looked up)": "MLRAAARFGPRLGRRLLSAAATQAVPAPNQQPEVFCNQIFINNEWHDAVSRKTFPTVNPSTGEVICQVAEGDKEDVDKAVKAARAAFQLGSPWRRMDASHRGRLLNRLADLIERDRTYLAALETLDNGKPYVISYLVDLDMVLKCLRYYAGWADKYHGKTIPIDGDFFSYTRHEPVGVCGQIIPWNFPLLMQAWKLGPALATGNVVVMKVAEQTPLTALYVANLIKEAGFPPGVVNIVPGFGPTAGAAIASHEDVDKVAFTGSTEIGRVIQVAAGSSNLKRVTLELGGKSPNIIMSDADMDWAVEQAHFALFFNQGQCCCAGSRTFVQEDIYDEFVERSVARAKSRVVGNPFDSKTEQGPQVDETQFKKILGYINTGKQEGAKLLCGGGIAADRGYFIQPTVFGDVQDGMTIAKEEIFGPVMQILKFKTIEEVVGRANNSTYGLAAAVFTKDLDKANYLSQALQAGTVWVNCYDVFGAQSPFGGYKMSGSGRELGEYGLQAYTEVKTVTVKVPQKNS", "log2 fold change": 0.379}
{"target": "AASDH (UniProt Q4L235)", "log2 fold change": -0.25}
{"target": "AUNIP isoform 2 (UniProt Q9H7T9)", "sequence (Q9H7T9 whole entry, looked up)": "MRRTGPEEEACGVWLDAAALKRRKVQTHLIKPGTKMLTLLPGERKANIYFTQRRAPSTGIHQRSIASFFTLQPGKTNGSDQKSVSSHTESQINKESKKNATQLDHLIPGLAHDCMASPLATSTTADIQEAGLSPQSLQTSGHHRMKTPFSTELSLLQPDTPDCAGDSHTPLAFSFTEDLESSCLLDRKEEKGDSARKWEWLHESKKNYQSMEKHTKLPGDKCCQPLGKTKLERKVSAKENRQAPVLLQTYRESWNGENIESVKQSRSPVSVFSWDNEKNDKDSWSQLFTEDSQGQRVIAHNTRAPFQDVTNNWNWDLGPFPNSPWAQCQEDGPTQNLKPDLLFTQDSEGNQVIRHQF", "log2 fold change": 0.086}
{"target": "AIF1 (UniProt P55008)", "log2 fold change": 0.04}
{"target": "ANGEL1 (UniProt Q9UNK9)", "log2 fold change": -0.172}
{"target": "AUP1 (UniProt Q9Y679)", "log2 fold change": 0.028}
{"target": "BCCIP isoform 2 (UniProt Q9P287)", "sequence (Q9P287 whole entry, looked up)": "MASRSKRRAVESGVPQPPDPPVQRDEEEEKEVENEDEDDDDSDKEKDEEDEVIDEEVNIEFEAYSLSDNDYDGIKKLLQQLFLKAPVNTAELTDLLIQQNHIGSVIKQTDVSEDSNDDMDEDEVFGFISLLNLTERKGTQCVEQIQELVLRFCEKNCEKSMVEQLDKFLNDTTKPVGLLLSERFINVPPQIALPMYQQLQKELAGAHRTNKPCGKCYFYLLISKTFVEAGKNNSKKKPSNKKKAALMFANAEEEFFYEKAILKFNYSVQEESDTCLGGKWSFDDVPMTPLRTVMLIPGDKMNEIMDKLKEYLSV", "log2 fold change": -0.001}
{"target": "BDH2 (UniProt Q9BUT1)", "log2 fold change": -0.213}
{"target": "ACSL6 isoform 1 (UniProt Q9UKU0)", "log2 fold change": 0.29}
{"target": "ADD3 isoform 2 (UniProt Q9UEY8)", "sequence (Q9UEY8 whole entry, looked up)": "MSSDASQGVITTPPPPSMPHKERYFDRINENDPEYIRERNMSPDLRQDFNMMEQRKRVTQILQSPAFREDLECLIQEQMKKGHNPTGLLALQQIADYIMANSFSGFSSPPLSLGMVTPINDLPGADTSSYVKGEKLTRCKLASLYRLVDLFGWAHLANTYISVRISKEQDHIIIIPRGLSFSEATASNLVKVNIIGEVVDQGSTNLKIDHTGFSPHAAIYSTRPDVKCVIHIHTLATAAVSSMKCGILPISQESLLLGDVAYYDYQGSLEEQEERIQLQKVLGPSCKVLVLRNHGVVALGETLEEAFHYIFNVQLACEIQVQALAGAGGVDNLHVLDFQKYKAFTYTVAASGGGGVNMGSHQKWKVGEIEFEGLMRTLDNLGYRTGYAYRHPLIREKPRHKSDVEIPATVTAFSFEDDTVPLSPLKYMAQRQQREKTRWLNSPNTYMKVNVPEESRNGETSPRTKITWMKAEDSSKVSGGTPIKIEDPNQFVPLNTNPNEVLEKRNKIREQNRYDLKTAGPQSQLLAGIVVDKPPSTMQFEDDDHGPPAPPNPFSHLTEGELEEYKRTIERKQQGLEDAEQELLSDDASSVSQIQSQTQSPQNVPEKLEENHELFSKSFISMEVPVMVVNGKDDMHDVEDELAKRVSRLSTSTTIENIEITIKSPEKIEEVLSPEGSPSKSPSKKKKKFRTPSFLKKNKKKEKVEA", "log2 fold change": -0.038}
{"target": "APOBEC3G (UniProt Q9HC16)", "sequence (Q9HC16 whole entry, looked up)": "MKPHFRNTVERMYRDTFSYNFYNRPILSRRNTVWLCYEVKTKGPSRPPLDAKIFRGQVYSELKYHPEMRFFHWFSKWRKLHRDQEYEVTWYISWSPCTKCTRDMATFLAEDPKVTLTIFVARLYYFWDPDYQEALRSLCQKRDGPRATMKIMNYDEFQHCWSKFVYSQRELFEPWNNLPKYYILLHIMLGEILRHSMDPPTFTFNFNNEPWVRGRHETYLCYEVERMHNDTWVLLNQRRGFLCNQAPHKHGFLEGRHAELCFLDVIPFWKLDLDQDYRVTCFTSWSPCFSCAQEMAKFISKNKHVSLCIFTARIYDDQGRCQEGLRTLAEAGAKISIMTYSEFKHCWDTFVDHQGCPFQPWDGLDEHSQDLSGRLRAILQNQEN", "log2 fold change": 0.436}
{"target": "BAD (UniProt Q92934)", "log2 fold change": -0.086}
{"target": "ACVR1 (UniProt Q04771)", "sequence (Q04771 whole entry, looked up)": "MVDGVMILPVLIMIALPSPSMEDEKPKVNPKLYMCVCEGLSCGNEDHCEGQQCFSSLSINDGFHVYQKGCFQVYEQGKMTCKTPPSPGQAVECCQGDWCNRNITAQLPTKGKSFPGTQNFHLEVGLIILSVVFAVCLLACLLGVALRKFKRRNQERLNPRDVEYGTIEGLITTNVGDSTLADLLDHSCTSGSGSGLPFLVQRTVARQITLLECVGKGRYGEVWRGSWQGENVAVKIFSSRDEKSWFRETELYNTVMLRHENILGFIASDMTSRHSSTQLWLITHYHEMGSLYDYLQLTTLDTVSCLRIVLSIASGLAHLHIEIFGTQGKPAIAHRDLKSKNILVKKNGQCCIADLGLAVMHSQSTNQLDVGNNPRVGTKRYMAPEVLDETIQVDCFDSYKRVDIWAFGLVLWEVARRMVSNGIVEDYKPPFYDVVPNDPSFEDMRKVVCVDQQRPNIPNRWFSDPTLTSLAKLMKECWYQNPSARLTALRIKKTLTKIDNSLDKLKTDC", "log2 fold change": 0.041}
{"target": "ATP5IF1 (UniProt Q9UII2)", "sequence (Q9UII2 whole entry, looked up)": "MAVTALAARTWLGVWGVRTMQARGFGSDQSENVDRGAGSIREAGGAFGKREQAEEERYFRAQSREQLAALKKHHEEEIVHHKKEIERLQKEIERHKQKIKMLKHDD", "log2 fold change": -0.031}
{"target": "ADPRH (UniProt P54922)", "sequence (P54922 whole entry, looked up)": "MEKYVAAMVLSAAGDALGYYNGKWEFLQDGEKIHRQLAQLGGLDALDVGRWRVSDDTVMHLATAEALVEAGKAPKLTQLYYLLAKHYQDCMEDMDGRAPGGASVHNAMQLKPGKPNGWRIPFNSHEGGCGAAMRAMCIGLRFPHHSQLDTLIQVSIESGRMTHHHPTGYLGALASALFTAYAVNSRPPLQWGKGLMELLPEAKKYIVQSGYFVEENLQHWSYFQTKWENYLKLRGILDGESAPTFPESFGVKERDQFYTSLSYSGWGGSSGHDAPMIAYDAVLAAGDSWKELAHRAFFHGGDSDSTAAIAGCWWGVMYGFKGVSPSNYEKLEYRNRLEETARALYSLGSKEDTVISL", "log2 fold change": 0.344}
{"target": "ALDH1B1 (UniProt P30837)", "sequence (P30837 whole entry, looked up)": "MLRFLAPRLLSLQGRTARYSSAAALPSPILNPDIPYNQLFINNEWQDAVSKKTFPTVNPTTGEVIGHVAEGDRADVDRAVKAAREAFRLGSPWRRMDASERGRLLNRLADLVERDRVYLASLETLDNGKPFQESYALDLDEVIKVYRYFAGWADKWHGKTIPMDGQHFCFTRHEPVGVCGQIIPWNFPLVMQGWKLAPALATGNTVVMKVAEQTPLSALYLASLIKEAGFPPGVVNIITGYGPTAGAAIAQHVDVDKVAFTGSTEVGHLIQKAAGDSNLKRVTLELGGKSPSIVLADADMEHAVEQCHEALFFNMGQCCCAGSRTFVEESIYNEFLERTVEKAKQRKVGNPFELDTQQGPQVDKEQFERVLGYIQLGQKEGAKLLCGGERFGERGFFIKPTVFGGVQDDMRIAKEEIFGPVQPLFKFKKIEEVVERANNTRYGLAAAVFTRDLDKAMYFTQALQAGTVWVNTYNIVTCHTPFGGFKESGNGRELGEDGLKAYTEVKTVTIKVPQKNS", "log2 fold change": 0.013}
{"target": "ATG9A (UniProt Q7Z3C6)", "sequence (Q7Z3C6 whole entry, looked up)": "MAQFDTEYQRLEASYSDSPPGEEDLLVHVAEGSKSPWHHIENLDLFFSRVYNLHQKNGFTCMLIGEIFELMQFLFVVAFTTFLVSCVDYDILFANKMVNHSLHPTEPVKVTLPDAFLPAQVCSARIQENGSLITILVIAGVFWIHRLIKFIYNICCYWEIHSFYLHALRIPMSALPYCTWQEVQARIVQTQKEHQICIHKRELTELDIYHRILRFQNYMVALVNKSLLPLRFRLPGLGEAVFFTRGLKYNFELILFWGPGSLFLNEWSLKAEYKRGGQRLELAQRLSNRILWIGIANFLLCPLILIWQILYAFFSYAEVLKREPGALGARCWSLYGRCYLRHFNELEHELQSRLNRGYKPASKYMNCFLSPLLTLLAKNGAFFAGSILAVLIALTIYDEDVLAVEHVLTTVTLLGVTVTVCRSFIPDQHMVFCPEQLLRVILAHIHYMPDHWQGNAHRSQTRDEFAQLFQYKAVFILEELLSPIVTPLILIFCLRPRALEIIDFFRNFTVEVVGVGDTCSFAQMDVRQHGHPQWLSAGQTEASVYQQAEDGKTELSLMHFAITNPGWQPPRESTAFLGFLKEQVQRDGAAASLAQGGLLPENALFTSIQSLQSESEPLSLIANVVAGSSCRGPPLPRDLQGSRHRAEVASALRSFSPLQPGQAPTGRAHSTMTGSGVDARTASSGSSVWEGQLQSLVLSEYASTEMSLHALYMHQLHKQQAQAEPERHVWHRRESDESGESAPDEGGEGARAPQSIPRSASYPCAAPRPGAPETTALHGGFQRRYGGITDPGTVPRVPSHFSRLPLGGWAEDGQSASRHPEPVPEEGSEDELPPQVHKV", "log2 fold change": 0.021}
{"target": "AMD1 (UniProt P17707)", "sequence (P17707 whole entry, looked up)": "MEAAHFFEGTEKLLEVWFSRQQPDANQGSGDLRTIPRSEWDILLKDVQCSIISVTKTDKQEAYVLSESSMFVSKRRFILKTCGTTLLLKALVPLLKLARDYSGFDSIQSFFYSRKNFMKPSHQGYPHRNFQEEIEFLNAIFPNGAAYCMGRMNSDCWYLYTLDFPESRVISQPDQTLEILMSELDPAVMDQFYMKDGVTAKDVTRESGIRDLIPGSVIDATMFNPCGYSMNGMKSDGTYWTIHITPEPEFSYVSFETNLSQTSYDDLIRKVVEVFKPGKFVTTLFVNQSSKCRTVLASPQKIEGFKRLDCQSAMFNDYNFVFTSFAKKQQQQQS", "log2 fold change": 0.168}
{"target": "APAF1 (UniProt O14727)", "log2 fold change": 0.112}
{"target": "ACTBL2 (UniProt Q562R1)", "log2 fold change": -0.201}
{"target": "ARMC8 isoform 6 (UniProt Q8IUR7)", "log2 fold change": 0.088}
{"target": "AFDN isoform 1 (UniProt P55196)", "log2 fold change": 0.029}
{"target": "ACTR3B (UniProt Q9P1U1)", "log2 fold change": -0.002}
{"target": "AP4S1 (UniProt Q9Y587)", "log2 fold change": 0.069}
{"compound": "Cc1sc2c(c1C)C(c1ccc(Cl)cc1)=N[C@@H](CC(=O)OC(C)(C)C)c1nnc(C)n1-2", "assay": "log2 fold change, soluble protein after heating vs DMSO (PISA); higher = thermal stabilisation; K562 cells, 10 uM, 30 min; active = over 0.2 and 3.5 SD of the protein, either way, in both replicates (recomputed)", "summary_of_the_method": "as §1"}
{"target": "AZI2 (UniProt Q9H6S1)", "log2 fold change": 0.136}
{"target": "BRAF, A0A2R8Y8E0", "log2 fold change": 0.162}
{"target": "ALDH2 isoform 2 (UniProt P05091)", "log2 fold change": 0.074}
{"target": "AGAP3 isoform 4 (UniProt Q96P47)", "log2 fold change": -0.006}
{"target": "AASDH (UniProt Q4L235)", "log2 fold change": -0.05}
{"target": "AUNIP isoform 2 (UniProt Q9H7T9)", "log2 fold change": -0.001}
{"target": "ANGEL1 (UniProt Q9UNK9)", "log2 fold change": -0.042}
{"target": "AUP1 (UniProt Q9Y679)", "log2 fold change": -0.074}
{"target": "BCCIP isoform 2 (UniProt Q9P287)", "log2 fold change": -0.035}
{"target": "ACSL6 isoform 1 (UniProt Q9UKU0)", "log2 fold change": -0.009}
{"target": "ADD3 isoform 2 (UniProt Q9UEY8)", "log2 fold change": 0.007}
{"target": "APOBEC3G (UniProt Q9HC16)", "log2 fold change": 0.147}
{"target": "ACVR1 (UniProt Q04771)", "log2 fold change": -0.218}
{"target": "ATP5IF1 (UniProt Q9UII2)", "log2 fold change": -0.013}
{"target": "BAP18 isoform 3 (UniProt Q8IXM2)", "log2 fold change": 0.041}
{"target": "ADPRH (UniProt P54922)", "log2 fold change": -0.121}
{"target": "ALDH1B1 (UniProt P30837)", "log2 fold change": -0.047}
{"target": "ATG9A (UniProt Q7Z3C6)", "log2 fold change": -0.028}
{"target": "AMD1 (UniProt P17707)", "log2 fold change": -0.164}
{"target": "AP2S1 (UniProt M0QZ21)", "log2 fold change": -0.014}
{"target": "BRMS1 (UniProt Q9HCU9)", "log2 fold change": -0.011}
{"target": "ACTR3B (UniProt Q9P1U1)", "log2 fold change": 0.173}
{"target": "BAIAP2 isoform 4 (UniProt Q9UQB8)", "log2 fold change": -0.206}
{"target": "ABCA4 (UniProt P78363)", "log2 fold change": 0.03}
